Screening results from PubChem.
The entries come from a sample that favours hits as a whole.
ERK EGF inh – inhibitors of EGF-stimulated ERK signaling pathway | Potency, µM (top dose mostly 11.5 µM), usual class: inhibitors | HEK293-V1b, EGF-stimulated phospho-ERK AlphaScreen | 130,000 tested, 0.41% active; active means well fitted inhibition curve with a large enough effect; further: nearly all actives have a fitted effect of over 55% in size
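Compounds are titrated over HEK293-V1b cells kept overnight in 1% FBS. After 30 min at 37C, EGF (25 nM final) triggers ERK phosphorylation for 5 min, measured by AlphaScreen in lysates.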
Each line names hits and unclear results; the compound was inactive in the other large screens.

CN1Cc2c(N3CCOCC3)nc3sc(C(=O)c4ccc(Br)cc4)c(N)c3c2CC1(C)C	ERK EGF inh 35µM
COc1ccc(N=c2oc3cc(O)ccc3cc2C(=O)Nc2ccccn2)cc1OC	ERK EGF inh 28.2µM
CC(C)C[C@@H](CC(=O)N[C@H](CC(=O)N[C@@H]1CCCC[C@H]1C(=O)N[C@H](CC(=O)N[C@@H](CCC(=O)O)CC(=O)O)Cc1c[nH]c2ccccc12)C(C)C)NC(=O)[C@@H]1CNCC[C@H]1N	none
COC(=O)[C@H]1C[C@@H]2CC[C@@H](O)C[C@@H]2N1Cc1c(F)cccc1Cl	none
COc1ccc(-n2nc([N+](=O)[O-])c(=NCCc3ccc(OC)c(OC)c3)n2O)cc1	none
COc1ccc(-n2nc([N+](=O)[O-])c(=NCc3cccnc3)n2O)cc1	none
C/C=C\C[C@@H](C)[C@@H](O)[C@H]1C(=O)N[C@@H](CC)C(=O)N(C)CC(=O)N(C)[C@@H](CC(C)C)C(=O)N[C@@H](C(C)C)C(=O)N(C)[C@@H](CC(C)C)C(=O)N[C@@H](C)C(=O)N[C@H](C)C(=O)N(C)[C@@H](CC(C)C)C(=O)N(C)[C@@H](CC(C)C)C(=O)N(C)[C@@H](C(C)C)C(=O)N1C	none
O=C(NN1CCN(Cc2ccccc2Cl)CC1)c1ccc(Cl)cc1	none
COc1ccc(Nc2c(-c3ccc(C)cc3)nc3cnccn23)cc1	none
CC1CCCN(CCCNC(=O)c2cc3c(Cl)nc4ccccc4c3s2)C1 (stereo not drawn)	none
COc1ccc(C(=O)NCCN2CCOCC2)c(OC)c1OC	none
Cc1cc(/C=C2\NC(=S)N(C)C2=O)ccc1N1CCCC1	none
O=C1c2cccc(Sc3ccccc3)c2C(=O)c2c(Sc3ccccc3)cccc21	ERK EGF inh 7.1µM
FC(F)(F)c1ccccc1-c1cc(N2CCNCC2)ncn1	none
CCN(CC)CCCCn1c(-c2ccccc2)nc2c(NCCOC)nc(C)nc21	none
COC(=O)Cc1[nH]c(=S)[nH]c1C(=O)OC	none
CCOCCCNC(=O)c1ccc2c(c1)N=C(CC)c1cc(Br)ccc1S2	none
O=S(=O)(NCCc1cn2ccccc2n1)c1ccc2c(c1)CCCC2	none
N=c1c2c(ncn1CCCO)Oc1c(ccc3ccccc13)C2c1ccccc1 (stereo not drawn)	none
Cc1ccn2c(Nc3ccccc3C)c(-c3ccncc3)nc2c1	none
C[C@@H](C(=O)Nc1ccc2ccccc2c1)[C@H]1C[C@]1(C)[C@H](NC(=O)Oc1ccc(F)cc1)c1ccccc1	none
O=C1CC(c2ccccc2O)Oc2ccc(O)cc21 (stereo not drawn)	none
Cc1cc(N=Nc2ccc(Cl)cc2)cc(CN2CCOCC2)c1O	ERK EGF inh 16µM
COC(=O)[C@@]1(Cc2ccc(OC)cc2)[C@H]2c3cc(C(=O)N(C)C)n(Cc4cc(C)n(C)n4)c3C[C@H]2CN1C(=O)c1ccccc1	none
COC(=O)[C@H](COC(C)(C)C)NC(=O)O[C@@H]1Cc2cc(OC)ccc2O[C@H]1c1cccc(OC)c1	none
C/C(=N\N=C(N)N)c1ccc(C)c(C)c1	none
COc1ccc2cc(S(=O)(=O)N3CCCCCC3)ccc2c1	none
CC(O)C(NS(=O)(=O)c1ccc(Cl)cc1)C(=O)OCC(=O)c1c[nH]c2ccccc12 (stereo not drawn)	none
CC1(C)Cc2c(c(N3CCOCC3)nc3sc(-c4ccc(C(=O)O)o4)c(N)c23)CO1	none
CCCNC(=O)c1noc2c1CCc1ccccc1-2	none
Cc1ccc(-c2cc(C(=O)Nc3ccccn3)c3ccccc3n2)o1	none
CC1(C)C(=O)Nc2ccccc2N1C(=O)CSc1nc(-c2ccccc2)cs1	none
O=C(CSc1nc2ccccc2c(=O)n1-c1ccccc1)N1CCC1	none
CC1=CC(=Nc2c(C)n(C)n(-c3ccccc3)c2=O)C=C(C)C1=O	none
COC(CNC(=O)c1ccc2c3c(onc13)-c1ccccc1C2=O)OC	ERK EGF inh 35µM
COc1ccc(Nc2c(-c3ccc(OC)cc3)nc3cnccn23)cc1	none
Cc1cc(N=Nc2ccc(Cl)cc2)cc(CN2CCCC2)c1O	ERK EGF inh 32µM
CN(C)c1ccc(/C=C2/C(=O)Nc3ccccc32)cc1	none
COC(CNC(=O)C(C)n1nc(C)c2ccccc21)OC (stereo not drawn)	none
N/C(Cc1ccccc1Sc1ccccc1)=N\O	none
O=C(O)C(c1ccccc1)N1C(=O)/C(=C/c2cccs2)SC1=S (stereo not drawn)	none
O=S(=O)(c1ccccc1)N1CCC2(CCCN(c3ccncc3)C2)CC1	none
OCC(O)C(O)[C@H](O[C@H]1OC(CO)C(O)C(O)C1O)[C@H](O)CO (stereo partly drawn)	none
COc1ccc(-c2nnn(CC(=O)NCCc3ccc(OC)c(OC)c3)n2)cc1	none
COc1ccc(-n2nc([N+](=O)[O-])c(=NCCC3=CCCCC3)n2O)cc1	ERK EGF inh 28.2µM
CC(C)c1ccccc1-n1c(SCC(=O)N2CCc3ccccc3C2)nc2ccccc2c1=O	none
COC(=O)c1ccc(C(NC(=O)OCc2ccccc2)/C(C)=C/[C@@H](C)C(=O)NC2CCCCC2)cc1 (stereo partly drawn)	none
Cc1ccc2c(CN3CCOCC3)cc(=O)oc2c1	none
O=C(/C=C/c1cccnc1)c1cc(F)ccc1O	none
CCCC(=O)N1c2ccccc2C(=C2SC(C(=O)OC)=C(C(=O)OC)S2)C(=S)C1(C)C	ERK EGF inh 12.6µM
CN1CCCC2(CCN(C(=O)c3cccn3C)CC2)C1	none
CCCCC(=O)NCc1ccc(Cl)cc1	none
CC(=O)N(c1cccc(Br)c1)c1nc(C)cc(C)c1C#N	none
COc1ccc(C2c3ccc4ccccc4c3Oc3ncn(CCCO)c(=N)c32)cc1OC (stereo not drawn)	none
Cc1cnc(CNc2ccnc(-c3ccc(C(=O)N(C)C)cc3)n2)cn1	none
Cc1ccc(Nc2c(-c3ccccc3O)nc3cnccn23)cc1	ERK EGF inh 25µM
Cc1cccc(NC(=O)c2ccc(NC(C)c3ccccc3)c([N+](=O)[O-])c2)n1 (stereo not drawn)	ERK EGF inh 14µM
COc1ccc(Nc2ccc(S(=O)(=O)N3CCCCCC3)cc2[N+](=O)[O-])cc1	ERK EGF inh 20µM
COC(=O)c1c(C)oc(C)c1S(=O)(=O)NC(C)(C)C	none
CCCCCCN(C(=O)CCCCCN1C(=O)NC(c2ccc3ccccc3c2)C(C(=O)OCc2ccccc2)=C1C)C(C(=O)NCCCC)c1ccc(OCC(=O)OC)c(C(=O)OC)c1 (stereo not drawn)	none
Clc1ccc2scc(CN3CCCCC3)c2c1	none
COc1cccc([C@@H]2Oc3ccc(Br)cc3C[C@H]2OC(=O)N[C@H](C)C2CCCCC2)c1	none
CCO[C@@H]1OC(C(=O)NCc2ccccc2)=C[C@H](c2ccc(Br)cc2)[C@H]1CCCO	none
O=C(Oc1ccc(Nc2ncnc3ccccc23)cc1)c1cccnc1	ERK EGF inh 28.2µM
O=C(CSc1nc2ccccc2c(=O)n1-c1ccccc1)N1CCc2ccccc2C1	ERK EGF inh 28µM
C=CCOC(=O)N[C@H](C[N+](=O)[O-])c1ccccc1	none
